# Screening data (PubChem)
# SKKanGAS inh: inhibitors of SKKanGAS S. pyogenes growth in kanamycin (SK-promoter or general growth effect); BacTiter-Glo, 6 h; inhibition, % at 7.5 µM; 300,000 tested, 1.3% active; AID 1662;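 active means mean replicate score, as percent of positive control median, at least 50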;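 further: strain carries kanamycin resistance gene driven by streptokinase promoter and grows in 40 µg/ml kanamycin; loss of luminescence reflects streptokinase promoter inhibition or plain growth inhibition; 0% = median of DMSO wells and 100% = positive control at its reference dose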
# PfHsp90 yeast 2: growth inhibition of yeast expressing Plasmodium Hsp90 | AID 504621 | 310,000 tested, 0.32% active | inhibition, % at 9.4 µM | S. cerevisiae expressing PfHsp90, BacTiter-Glo ATP, 48 h; yeast lacking PDR1 and PDR3 efflux regulators;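 active means every replicate shows inhibition above about 80%, whatever the replicate mean, limit read from the data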;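 further: 0% = DMSO neutral controls and 100% = 20 µM radicicol positive controls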
# tim10-1 inh: tim10-1 yeast growth inhibition; S. cerevisiae tim10-1 ts strain growth, BacTiter-Glo, 24 h; 330,000 tested, 2.2% active; inhibition, % at 20 µM; AID 463190;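 active means inhibition of at least 40%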;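 further: mutant grown at 25 °C; 0% = DMSO wells with yeast and 100% = wells holding no yeast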
# V-ATPase pH: yeast V-ATPase proton transport regulation by pHLuorin | S. cerevisiae, pHLuorin cytosolic pH fluorescence | response, % at 10 µM | 350,000 tested, 0.37% active; in the data active means response mostly above about 7.3%, no sharp cut-off; inactive means mostly below about 5.4%; further: actives read high
# tim23-1 inh: growth inhibitors of tim23-1 mutant yeast. S. cerevisiae tim23-1 growth, BacTiter-Glo luminescence, 24 h. AID 463212. inhibition, % at 20 µM. 330,000 tested, 1.3% active;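 active means growth inhibition of the mutant yeast at or above 50%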;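 further: temperature-sensitive mutant grown at 25 °C; plate controls were DMSO-treated mutant yeast for no effect and medium wells lacking yeast for full effect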
# TIM10 inh: TIM10 yeast growth inhibition; S. cerevisiae TIM10 strain growth, BacTiter-Glo luminescence, 24 h; inhibition, % at 10 µM; 330,000 tested, 1.4% active; AID 463195;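 active means inhibition of 40% or more at the single tested concentration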;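 further: wild-type TIM10 isogenic control strain grown at permissive 25 °C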
# tim10-1 conf: confirmation of tim10-1 mutant yeast growth inhibitors | shares compounds with tim10-1 inh | S. cerevisiae tim10-1 ts strain growth, BacTiter-Glo, 24 h | inhibition, % at 20 µM | 7,400 tested, 56% active | AID 463213;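 active means inhibition of yeast growth at or above a set limit in either of two repeat tests at 20 µM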;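 further: tim10-1 mutant grown at permissive 25 °C to find synthetic lethal compounds; 0% = DMSO yeast wells and 100% = medium wells without yeast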
# tim10 confirm: TIM10 yeast growth inhibition, confirmed. S. cerevisiae tim10 strain growth, BacTiter-Glo luminescence, 24 h. inhibition, % at 10 µM. 4,600 tested, 63% active. shares compounds with TIM10 inh;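 active means inhibition of yeast growth at or above a set limit in either of two replicates at 10 µM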;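 further: this counterscreen used the strain with wild-type TIM10; 0% = yeast with DMSO and 100% = medium wells lacking yeast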
# Numbers without * were called inactive; · = no result given. In the library only some 4.6% were active in any assay of this set; here they are far more common.
SMILES,SKKanGAS inh,PfHsp90 yeast 2,tim10-1 inh,V-ATPase pH,tim23-1 inh,TIM10 inh,tim10-1 conf,tim10 confirm
CCCNC(=S)Nc1ccc(Oc2ccccc2)cc1,-5.5,4.7,41.8*,-0.7,33.2,41.6*,21.4,23.6
CCn1c(=O)c(CCC(=O)N2CCOCC2)c(C)c2c(C)nn(-c3ccccc3)c21,4.0,12.3,18.1,-1.3,36.3,5.0,·,·
CSc1cccc(NC(=O)C2CCCN(S(=O)(=O)c3cccs3)C2)c1 (stereo not drawn),15.4,-29.7,17.9,1.7,17.0,11.9,·,·
COc1ccc(CN2C(=O)c3cccc4cccc2c34)cc1F,-1.3,2.4,-3.4,0.3,21.1,-11.8,·,·
Cc1ccccc1-n1c(SCC(N)=O)nc2sc(-c3ccccc3)cc2c1=O,36.1,3.3,36.0,-4.9,40.9,30.3,·,·
NC(=O)C(C1=CCCCC1)c1ccccc1 (stereo not drawn),·,2.9,·,-4.9,·,·,·,·
O=C(Nc1ccccn1)c1ccc([N+](=O)[O-])o1,-2.1,-0.4,44.1*,5.2,45.6,43.7*,38.7*,34.6*
Cc1cccc(NC(=S)N=Nc2c(O)n(CN3CCOCC3)c3ccccc23)c1C,·,-102.9,58.8*,-4.1,35.2,59.3*,35.9*,41.3*
S=C(NCc1ccccc1)N1CCN(C(=S)NCc2ccccc2)CC1,·,-2.5,10.6,0.7,20.6,5.1,·,·
CCn1cc(C(=O)N[C@H](C(=O)NCCO)C(C)C)c(=O)c2cc3c(cc21)OCO3,5.2,5.0,-7.3,-3.6,7.5,7.2,·,·
COc1ccc(CN2C(=O)CNC2=S)cc1,1.5,4.2,18.0,2.1,10.1,-3.1,·,·
Cc1nc(SCc2nc3ccc(C(=O)c4ccccc4)cc3[nH]2)c2oc3ccccc3c2n1,·,-7.2,-0.5,-0.3,7.4,-7.0,·,·
CC(C)c1ccc(/C=C/C(=O)n2nnc3ccccc32)cc1,1.8,-30.5,55.3*,1.1,31.4,49.7*,51.5*,47.5*
CCOc1ccc(N2C(=O)CC(Sc3n[nH]c(-c4ccccc4)n3)C2=O)cc1 (stereo not drawn),-0.6,30.6,51.2*,10.5,23.1,56.7*,52.9*,36.0*
COC(=O)Cn1ncc(N(C)Cc2ccccc2)c(Cl)c1=O,3.0,17.3,2.0,4.1,5.4,-13.0,·,·
O=C(/C(=C/O)N=Nc1ccccc1Cl)c1ccccc1,-2.0,-15.0,42.9*,-1.6,47.4,91.4*,20.9,18.5
O=C(COC(=O)/C=C/C(=O)OCC(=O)NC12CC3CC(CC(C3)C1)C2)NC12CC3CC(CC(C3)C1)C2,-18.4,-15.7,55.5*,2.9,36.2,45.1*,42.9*,13.4
CCOC(=O)c1cnc2ccc(OC)cc2c1Nc1ccc2c(c1)OCCO2,6.2,0.2,56.3*,-4.7,48.1,42.7*,48.3*,14.4
Cc1ccc(OCc2cc(C(=O)N(C)Cc3cnc4ccccn34)no2)cc1C,-19.5,-20.4,27.1,5.9,19.9,15.9,·,·
C=C1CCC[C@]2(C)C[C@H]3OC(=O)C(CN4CC(C)OC(C)C4)[C@H]3C[C@@H]12 (stereo partly drawn),-4.7,7.6,42.5*,4.6,42.9,40.1*,31.2*,36.8*
COc1ccc(-c2csc(COC(=O)C(C)(C)C)n2)cc1,3.7,5.1,17.7,-2.9,7.3,-11.5,·,·
O=C(c1cccc2ccccc12)n1nnc2ccccc21,-1.0,·,66.5*,·,0.0,58.7*,61.1*,72.7*
O=C(N1CCN=C1SCc1cccnc1)C12CC3CC(CC(C3)C1)C2,2.6,13.5,45.0*,12.9,45.4,44.9*,40.1*,47.4*
Nc1nc(SCn2nnc3ccccc3c2=O)n[nH]1,-3.0,2.8,9.7,0.4,-5.4,0.0,·,·
O=C(O)c1ccc(COc2ccccc2C=C2C(=O)c3ccccc3C2=O)cc1,0.6,-0.5,40.0,-0.1,28.4,27.0,9.2,·
SMILES,SKKanGAS inh,PfHsp90 yeast 2,tim10-1 inh,V-ATPase pH,tim23-1 inh,TIM10 inh,tim10-1 conf,tim10 confirm
COc1cc(-c2[nH]ncc2CN2CCN(c3cccc(C)n3)CC2)cc(OC)c1OC,3.4,-9.1,10.7,-0.7,1.7,-2.7,·,·
Cc1nn(-c2ccccc2)c(C)c1/C=N/n1c(-c2ccc(C(C)(C)C)cc2)n[nH]c1=S,87.3*,-15.3,47.0*,-0.6,45.7,44.1*,32.9*,43.5*
S=C(NCCSCc1ccc(Cl)c(Cl)c1)Nc1ccccc1,51.8*,-41.8,54.0*,0.8,35.8,45.2*,27.6,-8.6
CCOc1ccc(CSCCNC(=S)Nc2ccccc2)cc1,-9.1,-8.0,41.6*,-2.3,44.7,47.0*,19.8,-40.0
N/C(=N\OC(=O)c1ccco1)c1ccc(Cl)cc1,-1.3,-4.0,47.5*,-1.8,49.2,53.9*,47.2*,22.7
CCS(=O)(=O)c1ccc(-c2cccc(NC(=O)c3ccco3)c2)nn1,-2.4,1.5,25.0,-0.4,10.9,-1.3,·,·
Cc1cccc(CN2C(=O)[C@H]3Cc4c([nH]c5ccccc45)C(C)(C)N3C2=O)c1,16.4,·,43.5*,8.9,47.9,43.1*,35.5*,35.0*
CCCN1CCC(NC23CC4CC(CC(C4)C2)C3)CC1,0.8,·,-20.3,·,-59.9,-44.2,·,·
O=C(/C=C/c1ccc2ccccc2n1)c1cc(Cl)ccc1O,3.2,-8.6,54.2*,-4.3,45.3,53.5*,37.5*,36.0*
COc1ccccc1-n1c(C)cc(/C=C2/C(=N)N3C(=NC2=O)SN=C3S(C)(=O)=O)c1C,35.8,-1.6,16.1,-2.0,10.7,8.4,·,·
Cc1ccnn2cc3c(=O)n(C)c(=O)n(C)c3c12,-3.7,·,53.2*,·,41.1,72.2*,50.5*,-9.2
O=Cc1cccc(OC(=O)c2ccc(Cl)cc2Cl)c1,3.6,·,42.0*,·,44.4,45.1*,28.2,16.8
N#Cc1ccc(S(=O)(=O)N2CCN(CC(=O)NCC3(N4CCOCC4)CCCCC3)CC2)cc1,·,1.1,-10.6,1.2,-8.5,14.8,·,·
CCC(=O)N(Cc1ccco1)c1nc(C(=O)Nc2ccc(Cl)cc2)c(C)s1,-3.3,4.5,45.9*,3.6,34.8,44.0*,35.4*,37.5*
O=C(CCl)N(c1ccc(Cl)cc1)c1c[nH]c2ccccc12,16.6,14.7,44.0*,-1.7,40.4,41.2*,36.4*,27.9*
COc1ccc(-n2c(=O)c3c4c(sc3n3c(=S)[nH]nc23)CCCC4)cc1,17.8,-28.3,40.0,9.4,30.1,48.2*,37.3*,18.4
O=C(NC(=S)Nc1ccccc1N1CCCCC1)c1ccccc1,15.6,-10.8,47.9*,1.8,49.0,59.9*,44.5*,47.0*
